Sampled rows, rich in hits. Any-hit rate of the full collection: about 5.7%.
GLP-1R inv ag: qHTS of GLP-1 Receptor Inverse Agonists (Inhibition Mode). AID 624417, 2012. HEK293 GLP-1R CRE-luciferase, luminescence, 24 h; GLP-1R form is constitutively active. Potency, µM (highest dose often 38.3 µM), most hits filed as inhibitors. 410,000 tested, 1.6% active; further: nearly all actives have a fitted effect of over 55% in size
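GLP-1R inverse agonism mode: basal reporter luminescence in engineered HEK293 cells measured after one day of compound exposure at 37 deg C, with a 12 min room-temperature detection step.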
GLP1R ag: qHTS of GLP-1 Receptor Agonists; Glucagon-like peptide 1 receptor (Homo sapiens), P43220; HEK293 GLP-1R CRE-luciferase, luminescence, 4-6 h; cells express a hypersensitive GLP-1R form; Potency, µM (top dose mostly 45.6 µM), usual class: activators; 380,000 tested, 0.007% active; AID 624172, 2012
D3 ag: qHTS of D3 Dopamine Receptor Agonist: qHTS; D(3) dopamine receptor (Homo sapiens), P35462; D3R DiscoveRx beta-arrestin cells, luminescence, 90 min; max activation, %; 410,000 tested, 0.58% active; AID 652048, 2013; in the data active means max activation above about 30%
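Cells at 1500/well, incubated overnight, then treated with pinned compounds (dopamine as control) for 90 min at 37 degrees C. DiscoveRx reagent added for 30 - 60 minutes at room temperature; luminescence read.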
ClpP mod: qHTS Assay for Activators of ClpP; Potency, µM (titrated, usually from 57.5 µM); ATP-dependent Clp protease proteolytic subunit (Bacillus subtilis (strain 168)), P80244; 340,000 tested, 1.9% active; AID 651965, 2013; purified B. subtilis ClpP, FRET peptide cleavage, 20 min; active means well fitted falling curve with a large enough effect; inconclusive means small, poorly fitted or top-dose-only effect; inactive means no such curve, though single readings can be large or run the other way; further: the source files actives as falling curves though it sought activators and does not explain the sign; nearly all actives have a fitted effect of over 65% in size
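Buffer: 100 mM Tris/HCl pH8, 100 mM KCl, 0.05% low protease BSA, 2.5% glycerol, 0.01% Tween-20. ClpP 10 microg/mL final; 20 min RT; delta FRET normalized to ADEP and DMSO controls.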
GLP1R cytotox: qHTS of GLP-1 Receptor Inverse Agonists: Cytotox Screen; 410,000 tested, 0.13% active; HEK293 cAMP-luciferase reporter cells, luminescence, 24 h; Potency, µM (titrated, usually from 38.3 µM), usual class: inhibitors;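 further: loss of luciferase light is scored as toxicity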
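Cells in DMEM/10% Nu serum/1% pen-strep, 1536-well format. Pre-incubated 12 h, dosed with 23 nL compound, incubated a further 24 h. Luciferase detection, 12 min at room temp, luminescence.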
DRD3 antagonist: qHTS of D3 Dopamine Receptor Antagonist: qHTS; D3R cells, DiscoveRx beta-arrestin luminescence, antagonist mode; stronger effect = lower value; D(3) dopamine receptor (Homo sapiens), P35462; max response, negative = inhibition, %; AID 652054, 2013; 360,000 tested, 2.5% active; in the data active means max response below about -50%; inconclusive means no clear call, values can overlap the other calls
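Cells plated overnight at 1500 cells/well, then exposed to library compounds with dopamine controls for 90 minutes at 37 degrees C. DiscoveRx reagent added for 30–60 minutes at room temperature; luminescence read, quantitative HTS format.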
Hits are given with their value; i = inactive; ? = inconclusive; nt = no result shown; [ ] = another dose, or the depositor's remark. Unless noted, the call rests on the fitted dose curve; in most records, active means well fitted curve in the direction sought with a large enough effect; inconclusive means small, poorly fitted or top-dose-only effect, or another doubt; inactive means no such curve, though single readings can be large; an effect the other way counts as inactive or inconclusive.

SMILES	GLP-1R inv ag	GLP1R ag	D3 ag	ClpP mod	GLP1R cytotox	DRD3 antagonist
CC[N+](C)(C)c1ccc(/C=C/c2ccncc2)cc1	nt	nt	nt	i	nt	nt
CC(C)NC(=O)CN1CCN(c2ncccn2)CC1	i	i	i	i	i	-54
Cc1cc(C(=O)N[C@H](c2ccccc2)[C@@]2(C)C[C@@H]2[C@@H](C)C(=O)Nc2ccc3ccccc3c2)n(C)n1	10µM	i	i	i	i	i
Clc1ccc(SCCOCCN2CCc3ccccc3C2)cc1	?	i	i	nt	i	-88.0
COc1ccc(NC(C)C(=O)Nc2ccc(C(C)(C)C)cc2)cc1Cl (stereo unspecified)	4.5µM	i	i	i	i	i
CCN1CCN(S(=O)(=O)c2ccc(Cl)c(C(=O)N(CC)CC(=O)Nc3ccc(OC)cc3)c2)CC1	i	i	i	i	i	-163
COc1cc2c(cc1NC(=O)COC(=O)C(CCSC)NC(=O)c1ccccc1Cl)oc1ccccc12 (stereo unspecified)	i	i	i	25.1µM	i[1.53 µM]	i
O=C(NCC[C@@H]1CC[C@@H](NS(=O)(=O)c2ccccc2)[C@@H](CO)O1)c1cc(Cl)cc(Cl)c1	i	nt	i	i	i	i
CCN1CCN(C(=O)c2ccccc2N(Cc2ccccc2)S(=O)(=O)c2ccc(C)cc2)CC1	i	i	i	i	i	-52.4
COc1ccc(C(=O)Nc2ccc3c(c2)nc(CN2CCN(C(C)=O)CC2)n3C)cc1	i	i	i	i	i	i
CCC(Sc1nc2nccnc2c(=O)n1Cc1ccc(F)cc1)C(=O)NC1CCCCC1 (stereo unspecified)	i	nt	i	i	i	nt
COc1cc(O)cc(/C=C/c2ccccc2)c1	?	i	70	nt	i	i
Cc1cc(C)n(-c2nc3ccccc3nc2Nc2ccc(Cl)c(Cl)c2)n1	i	nt	i	i	i	nt
O=C(NCc1ccccc1)c1cc(C2COCCN2C(=O)c2ccc3c(c2)CCO3)on1 (stereo unspecified)	i	i	i	i	i	i
CN(C)CCN1CCN(C2CN(CCc3ccccc3)S(=O)(=O)C2)CC1 (stereo unspecified)	i	i	i	i	i	i
Cc1ccc(CNC(=O)Cn2c(=O)n(-c3ccc(C)cc3)c(=O)c3c2c2cc(C)ccc2n3C)cc1	i	i	i	?	i	nt
CCOC1=C2[C@@H](CN(S(=O)(=O)c3ccc(C)cc3)[C@H]2c2ccccc2)[C@H]2C(=O)N(c3ccccc3)C(=O)[C@H]2C1	i	i	i	i	i	i
COc1ccccc1N=c1scc(-c2ccc(S(=O)(=O)N3CCCC3)cc2)n1C	i	nt	i	i	i	nt
Cc1ccc(C(C)C)cc1S(=O)(=O)NC1CC(C)(C)NC(C)(C)C1	8.9µM	i	i	nt	i	i
CCCNC(=O)c1onc(CSc2ccccc2)c1C(=O)NCCC	?	i	i	i	i	i
O=C(O)c1ccccc1Nc1cc(Cl)c2nonc2c1[N+](=O)[O-]	i	i	i	nt	?	i
Cc1cccc(C(C)C)c1NC(=O)CN(C)Cc1cccc(F)c1	?	i	i	i	i	i
C1=C(CCNc2ncnc3c2[nH]c2ccccc23)CCCC1	4.5µM	i	i	?	i	i
CCC1Oc2ccc(C)cc2N(CC(=O)N(Cc2ccc(C)o2)C2CCCC2)C1=O (stereo unspecified)	4.47µM	i	i	i	i	?
CC(C)Cc1nc(SCC(=O)N2CCCCC2)c2c(=O)n(C)c(=O)n(C)c2n1	10µM	i	i	i	i	i
SMILES	GLP-1R inv ag	GLP1R ag	D3 ag	ClpP mod	GLP1R cytotox	DRD3 antagonist
COc1ccc(-n2c(SCC(=O)Nc3cc(C)cc(C)c3)nc3c(oc4ccccc43)c2=O)cc1	i	nt	i	i	i	nt
COc1ccc2[nH]c(=O)c(CN(Cc3ccco3)Cc3nnnn3Cc3ccccc3)cc2c1	i	i	i	25µM	i	i
CNc1sc(C(=O)c2ccccc2F)c(N)c1-c1nc2ccccc2s1	i	i	i	i	i	-52.5
Cc1ccc(Cl)cc1NC(=O)NCCN1CCCCC1	i	i	i	i	i	-67.1
CSCCC(NC(=O)c1ccccc1)C(=O)NC1CCCC1 (stereo unspecified)	i	i	i	i	i	i
Oc1ccccc1CNc1ccc(Br)cn1	i	i	i	3.2µM	i	i
CCN(CC)CC#CCC(O)(c1ccccc1)c1ccccc1	?	i	i	i	i	-78.5
Cc1ccc(OCCn2c(Br)nc3c2c(=O)n(C)c(=O)n3C)cc1	i	i	35	i	i	i
Cc1nc(-c2ccc(S(=O)(=O)N3CCCN(CCc4ccccc4)CC3)s2)cs1	?	i	i	nt	i	i
CN(CC(=O)Nc1ccc(Cl)cc1)c1ccc(S(=O)(=O)N2CCCCC2)cc1[N+](=O)[O-]	10µM	i	i	i	i	?
CC(=O)c1ccc(N2C(=O)N(CC(=O)c3ccc(F)cc3)c3ccccc3S2(=O)=O)cc1	i	i	i	i	i	nt
CCN(CC)CCN(C(=O)c1ccc2ccccc2c1)c1nc2ccc(OC)cc2s1	i	i	i	i	i	i
O=S1(=O)CCS(=O)(=O)C1c1ccccc1	11µM	i	i	i	?	i
CC(C)(C)c1ccccc1OCCOCCNCc1ccccc1	?	i	i	i	?	-78
CC(C)(C)N(Cc1ccccc1)C(=O)CCc1ccccc1	22.4µM	i	i	nt	i	i
CCC(C)C(NC(N)=O)C(=O)Nc1ccc(C)c(Cl)c1 (stereo unspecified)	i	i	i	28µM	i	i
CCCCC(=O)Nc1cc(N(C)C)nc2ccccc12	i	i	i	8.9µM	i	i
COC1C(OC(=O)/C=C/C=C/C=C/C=C/C(=O)O)CCC2(CO2)C1C1(C)OC1CC=C(C)C (stereo unspecified)	nt	i	nt	nt	nt	nt
CCC(C(=O)N1CCN(c2cccc(Cl)c2)CC1)c1ccccc1 (stereo unspecified)	5.01µM	i	i	i	i	-59.0
Cc1ccc2c(c1)nnn2C1CCN(S(=O)(=O)c2ccc(C(=O)N3C(C)CCCC3C)cc2)CC1 (stereo unspecified)	4µM	i	i	i	i	i
CC(=O)c1cc(C(=O)Nc2cc(C)cc(C)c2)c2ccccn12	i	i	i	i	i	nt
COc1ccc(CC2(CO)CCN(Cc3ccc4nsnc4c3)CC2)cc1	?	i	i	nt	i	-73.0

Source: PubChem BioAssay (National Center for Advancing Translational Sciences (NCATS))
